Screening results deposited in PubChem BioAssay by Pan Lab, Icahn School of Medicine at Mount Sinai.
RBX1-CUL1 inh = inhibitors of human ROC1-CUL1 ubiquitin ligase activity. 0.6% of 140,000 active. P62877+Q13616. AID 1347404. in vitro K48 di-Ub FRET, acceptor:donor ratio, 45 min. inhibition, % at 10 µM; in the data active means inhibition above about 25%
Target sequence (P62877 whole entry, looked up): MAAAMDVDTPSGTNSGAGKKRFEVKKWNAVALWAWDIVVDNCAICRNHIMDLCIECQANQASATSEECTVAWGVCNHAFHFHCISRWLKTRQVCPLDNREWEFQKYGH
Target sequence (Q13616 whole entry, looked up): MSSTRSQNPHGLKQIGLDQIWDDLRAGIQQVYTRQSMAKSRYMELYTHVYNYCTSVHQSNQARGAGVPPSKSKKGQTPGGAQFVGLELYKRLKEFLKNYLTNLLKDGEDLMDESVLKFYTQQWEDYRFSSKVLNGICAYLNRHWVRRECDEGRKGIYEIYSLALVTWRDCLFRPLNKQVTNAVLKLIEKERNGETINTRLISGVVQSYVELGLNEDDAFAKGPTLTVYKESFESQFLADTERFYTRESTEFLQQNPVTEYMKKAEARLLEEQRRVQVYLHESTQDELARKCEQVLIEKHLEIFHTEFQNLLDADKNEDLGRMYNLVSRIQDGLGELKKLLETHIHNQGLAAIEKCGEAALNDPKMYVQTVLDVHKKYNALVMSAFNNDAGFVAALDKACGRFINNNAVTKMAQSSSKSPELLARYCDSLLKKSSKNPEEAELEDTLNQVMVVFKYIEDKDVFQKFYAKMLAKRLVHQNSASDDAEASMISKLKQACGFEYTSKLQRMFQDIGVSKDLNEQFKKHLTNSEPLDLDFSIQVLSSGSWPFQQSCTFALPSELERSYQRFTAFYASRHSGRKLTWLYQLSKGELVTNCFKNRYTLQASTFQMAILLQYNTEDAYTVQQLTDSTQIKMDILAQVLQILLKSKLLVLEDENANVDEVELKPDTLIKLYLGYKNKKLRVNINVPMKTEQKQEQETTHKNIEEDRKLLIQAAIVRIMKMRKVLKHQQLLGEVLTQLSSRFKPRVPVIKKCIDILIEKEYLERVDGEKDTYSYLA
Numbers stand for hits; – = inactive. Many of the other results were omitted from the sample, so hits are more common in it than they were.

SMILES	RBX1-CUL1 inh
CCOC(=O)C1=C(C)N=c2s/c(=C/c3cc(Br)c(O)cc3O)c(=O)n2C1c1ccc(OCC)cc1 (stereo not drawn)	66.5
COc1ccc(S(=O)(=O)Nc2ccc(-c3cn4c(C)csc4n3)cc2)cc1	–
COC(=O)c1cc(-c2ccc(/C=C3/C(=O)NN(c4cccc(Br)c4)C3=O)o2)ccc1Cl	–
O=C(O)CN1C(=O)/C(=C2\SC(=S)N(C(Cc3ccccc3)C(=O)O)C2=O)c2ccccc21 (stereo not drawn)	–
Cc1cccc(N2C(=O)/C(=C/c3cccn3-c3cccc(C(=O)O)c3)C(=O)NC2=S)c1	–
Cc1cc(C(=O)O)ccc1-c1ccc(/C=C2\SC(=O)N(CC(=O)N3CCOCC3)C2=O)o1	–
O=C1C(C2Nc3ccccc3C2=O)=Nc2ccccc21 (stereo not drawn)	–
O=C(O)Cn1nc(C(F)F)cc1C(F)F	–
COc1ccccc1/C=C1\C(=O)NN(c2cccc(Cl)c2)C1=O	–
O=c1ccccc2c(/C=C/c3ccc(Cl)cc3Cl)nn(-c3ccccc3)c12	26.5
O=C1NN(c2ccc(Cl)c(Cl)c2)C(=O)/C1=C/c1ccc(Br)cc1	57
O=C1NN(c2ccc(Br)cc2)C(=O)/C1=C\c1ccccc1OCc1ccccc1	–
CCCCN(C)S(=O)(=O)c1cc(OC)c(Cl)cc1OC	–
CCOC(=O)c1sc2nc(SC)[nH]c(=O)c2c1C	–
Cc1cc(/C=C2/C(=O)NC(=S)N(c3ccc(F)cc3)C2=O)c(C)n1-c1ccc(O)cc1	–
CCOc1ccccc1/C=C1\C(=O)NN(c2ccc(C)c(C)c2)C1=O	47
O=C(c1cccc(COc2ccc(Br)cc2)c1)N1CCc2ccccc21	–
Cc1nnc(NC(=O)C(C)Oc2ccc(Br)cc2Br)s1 (stereo not drawn)	–
O=C(/C(=C/c1ccccc1)Sc1ccccc1)c1ccc([N+](=O)[O-])o1	–
CC(C)(C)OC1CC(O)CC2C(=O)c3c(O)ccc(O)c3C(=O)C12 (stereo not drawn)	–
CCCOc1ccc(-c2nc3cc4nc5ccccc5[nH]c4cc3n2)cc1OC	–
COC(=O)c1cccc(-c2ccc(C=C3C(=O)OC(c4ccccc4)OC3=O)o2)c1 (stereo not drawn)	–
COc1ccc(/C=C2\CCC/C(=C\c3ccc(OC)c(OC)c3)C2=O)cc1OC	–
O=C1NN(c2ccccc2)C(=O)/C1=C\c1cc(O)ccc1Br	–
O=C1NN(c2cccc(Br)c2)C(=O)/C1=C\c1ccc(-c2ccc(C(=O)O)cc2)o1	60
SMILES	RBX1-CUL1 inh
COC(=O)C1CCN(c2nncc(-c3cc(OC)c(OC)c(OC)c3)n2)CC1	–
CC(C)(C)CN1CC(NC(=O)CCC(F)(F)F)CC1=O (stereo not drawn)	–
CCOC(=O)c1c(C)n(-c2ccccc2)c(C)nc1=S	–
O=C1S/C(=C\c2cc(Cl)c(O)c(Cl)c2)C(=O)N1c1ccc(Cl)cc1	–
COc1cc(/C=C2\C(=O)NN(c3ccc(Cl)c(Cl)c3)C2=O)cc(Br)c1O	–
O=C1C(Cl)=C(N2CCOCC2)C(=O)N1c1ccc(I)cc1	–
O=C1NN(c2ccc(Cl)cc2)C(=O)/C1=C\c1cc(I)cc(I)c1O	–
CC(C)C(=O)Nc1ccc(Cl)cc1-c1nc2ccccc2s1	–
Cc1ccc(-c2nn3c(C4CCCCC4)nnc3s2)cn1	–
CCOc1c(/C=C2\C(=O)NN(c3ccc(Cl)c(Cl)c3)C2=O)cccc1OC	–
CC(CCc1nc2ccccc2o1)C1CCC2C3CC[C@@H]4CC(OCCC(=O)O)CC[C@]4(C)C3CC[C@]12C (stereo partly drawn)	39.5
CC(=O)/C(C#N)=C/c1ccc(C#N)o1	–
CC1=C(SCc2ccccc2)C(=O)c2ccccc2C1=O	37
N#C/C(=C\c1ccc([N+](=O)[O-])o1)c1nc(-c2ccc(F)cc2)cs1	–
CN1C(=O)c2ccccc2C(O)c2ccccc21 (stereo not drawn)	–
Cc1ccc2c(c1)C=Cc1ccccc1O2	–
CCCCCCCC(=O)Nc1ccc(N(C)C)cc1	–
COc1ccc2c(=O)c(Br)cccc2c1OC	–
Cc1ccccc1C(=O)N=C1C(=O)N2C=CC=CC2=NC1C (stereo not drawn)	–
CC1(C)CC(NC(=O)C2CC3CCCC(C2)C3=O)CC(C)(C)N1 (stereo not drawn)	–
COc1cc(/C=C/c2nn(-c3ccc(Br)cc3)c3c(=O)ccccc23)cc(OC)c1OC	–
COc1c(I)cc(I)cc1/C=C1\C(=O)NN(c2cccc(Cl)c2)C1=O	48.4
COc1ccccc1C(=O)N(C)c1nc(-c2ccccc2)cc(-c2ccccc2)c1C#N	–
O=C(O)c1ccccc1-c1c2cc(Cl)c(=O)cc-2oc2c1CC(Cl)C(O)=C2 (stereo not drawn)	128.8
O=C1NC(=S)N(c2cccc(F)c2)C(=O)/C1=C/c1cccn1-c1cccc(C(F)(F)F)c1	–
